Measured values reported in PubChem BioAssay AID1159580 (chemical genetic matrix, 2015).
The campaign covered roughly 5,500 compounds. About 2,000 (36%) were called active. Roughly 18% stayed inconclusive and do not appear here. Rule as the data show it: active = normalized growth mostly below about 0.91 (no sharp cut-off); inconclusive = no clear call, values can overlap the other calls; inactive = mostly above about 0.92. This is one part of the list.

Assay: chemical genetic growth profiling, strain panel (AID 1159580);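 also: tested at 20 µM; growth read once vehicle control cultures reached saturation at 30 °C; 1 = growth at the plate median or of vehicle wells; lower values mean less growth of the strain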
Details: growth OD

Measured: normalized growth

O=C1C=CC2=C3c4cc(O)c(O)cc4C[C@@]3(O)COC2=C1
inactive: S. cerevisiae deletion strains, locus YJR066W, strain TOR1, hits give low values 0.935 | S. cerevisiae deletion strains, locus YKL009W, strain mrt4, hits give low values 1.01 | S. cerevisiae deletion strains, locus YKL068W, hits give low values 1.01 | S. cerevisiae deletion strains, locus YKL085W, strain MDH1 (second series), hits give low values 1.01 | S. cerevisiae deletion strains, locus YKL085W, strain MDH1, hits give low values 1.01 | S. cerevisiae deletion strains, locus YKL160W, strain elf1, hits give low values 0.953 | S. cerevisiae deletion strains, locus YKR001C, strain vps1, hits give low values 1.02 | S. cerevisiae deletion strains, locus YKR026C, strain gcn3, hits give low values 0.983 | S. cerevisiae deletion strains, locus YKR091W, strain srl3, hits give low values 0.97 | S. cerevisiae deletion strains, locus YLL001W, strain dnm1, hits give low values 0.976 | S. cerevisiae deletion strains, locus YLL026W, hits give low values 0.986 | S. cerevisiae deletion strains, locus YLL041C, strain sdh2, hits give low values 0.976 | S. cerevisiae deletion strains, locus YLR027C, strain aat2, hits give low values 0.979 | S. cerevisiae deletion strains, locus YLR039C, strain RIC1, hits give low values 1.07 | S. cerevisiae deletion strains, locus YLR058C, strain SHM2, hits give low values 0.997 | S. cerevisiae deletion strains, locus YLR102C, strain apc9, hits give low values 0.992 | S. cerevisiae deletion strains, locus YLR113W, strain HOG1, hits give low values 1.08 | S. cerevisiae deletion strains, locus YLR221C, strain rsa3, hits give low values 0.991 | S. cerevisiae deletion strains, locus YLR258W, strain gsy2, hits give low values 0.971 | S. cerevisiae deletion strains, locus YLR262C, strain YPT6 (second series), hits give low values 0.976 | S. cerevisiae deletion strains, locus YLR262C, strain YPT6, hits give low values 1.08 | S. cerevisiae deletion strains, locus YLR268W, strain sec22, hits give low values 1.03 | S. cerevisiae deletion strains, locus YLR320W, strain mms22, hits give low values 0.995 | S. cerevisiae deletion strains, locus YLR342W, strain FKS1, hits give low values 0.985 | S. cerevisiae deletion strains, locus YLR357W, strain rsc2, hits give low values 0.912 | S. cerevisiae deletion strains, locus YLR370C, strain arc18, hits give low values 0.987 | S. cerevisiae deletion strains, locus YLR371W, strain rom2, hits give low values 0.989 | S. cerevisiae deletion strains, locus YLR384C, strain iki3, hits give low values 0.971 | S. cerevisiae deletion strains, locus YLR418C, strain cdc73, hits give low values 0.991 | S. cerevisiae deletion strains, locus YML016C, strain PPZ1, hits give low values 0.996 | S. cerevisiae deletion strains, locus YML032C, strain rad52, hits give low values 1.02 | S. cerevisiae deletion strains, locus YML120C, strain ndi1, hits give low values 0.983 | S. cerevisiae deletion strains, locus YML124C, strain tub3, hits give low values 1 | S. cerevisiae deletion strains, locus YMR058W, strain fet3, hits give low values 0.941 | S. cerevisiae deletion strains, locus YMR078C, strain ctf18, hits give low values 0.996 | S. cerevisiae deletion strains, locus YMR125W, strain sto1, hits give low values 0.954 | S. cerevisiae deletion strains, locus YMR129W, hits give low values 1 | S. cerevisiae deletion strains, locus YMR205C, strain PFK2, hits give low values 0.98 | S. cerevisiae deletion strains, locus YMR223W, strain ubp8, hits give low values 0.975 | S. cerevisiae deletion strains, locus YMR231W, strain pep5, hits give low values 0.957 | S. cerevisiae deletion strains, locus YMR307W, strain GAS1, hits give low values 0.991 | S. cerevisiae deletion strains, locus YNL067W, strain RPL9B, hits give low values 0.994 | S. cerevisiae deletion strains, locus YNL071W, strain lat1, hits give low values 0.982 | S. cerevisiae deletion strains, locus YNL128W, strain TEP1, hits give low values 0.998 | S. cerevisiae deletion strains, locus YNL153C, strain GIM3, hits give low values 0.963 | S. cerevisiae deletion strains, locus YNL183C, strain NPR1, hits give low values 0.971 | S. cerevisiae deletion strains, locus YNL209W, strain ssb2, hits give low values 0.987 | S. cerevisiae deletion strains, locus YNL233W, strain BNI4, hits give low values 0.992 | S. cerevisiae deletion strains, locus YNL248C, strain rpa49, hits give low values 0.969 | S. cerevisiae deletion strains, locus YNL250W, strain rad50, hits give low values 0.954 | S. cerevisiae deletion strains, locus YNL271C, strain bni1, hits give low values 0.982 | S. cerevisiae deletion strains, locus YNL298W, strain CLA4, hits give low values 0.996 | S. cerevisiae deletion strains, locus YNL307C, strain MCK1, hits give low values 1 | S. cerevisiae deletion strains, locus YNL322C, strain KRE1 (second series), hits give low values 0.971 | S. cerevisiae deletion strains, locus YNL322C, strain KRE1, hits give low values 1.01 | S. cerevisiae deletion strains, locus YNR049C, strain mso1, hits give low values 0.977 | S. cerevisiae deletion strains, locus YNR052C, strain pop2, hits give low values 0.967 | S. cerevisiae deletion strains, locus YOL012C, strain htz1 0.978 | S. cerevisiae deletion strains, locus YOL147C, strain pex11, hits give low values 0.998 | S. cerevisiae deletion strains, locus YOR001W, strain rrp6, hits give low values 0.968 | S. cerevisiae deletion strains, locus YOR061W, strain CKA2, hits give low values 1.01 | S. cerevisiae deletion strains, locus YOR069W, strain VPS5, hits give low values 0.993 | S. cerevisiae deletion strains, locus YOR070C, strain gyp1, hits give low values 0.967 | S. cerevisiae deletion strains, locus YOR080W, strain dia2, hits give low values 0.979 | S. cerevisiae deletion strains, locus YOR083W, strain WHI5, hits give low values 0.959 | S. cerevisiae deletion strains, locus YOR106W, strain vam3, hits give low values 0.931 | S. cerevisiae deletion strains, locus YOR136W, strain idh2, hits give low values 0.998 | S. cerevisiae deletion strains, locus YOR144C, strain elg1, hits give low values 1.01 | S. cerevisiae deletion strains, locus YOR184W, strain ser1, hits give low values 1.08 | S. cerevisiae deletion strains, locus YOR231W, strain MKK1, hits give low values 1.02 | S. cerevisiae deletion strains, locus YOR265W, strain rbl2, hits give low values 0.986 | S. cerevisiae deletion strains, locus YOR270C, strain vph1, hits give low values 1.01 | S. cerevisiae deletion strains, locus YOR290C, strain snf2, hits give low values 0.946 | S. cerevisiae deletion strains, locus YOR316C, strain cot1, hits give low values 1 | S. cerevisiae deletion strains, locus YPL051W, strain arl3, hits give low values 0.968 | S. cerevisiae deletion strains, locus YPL055C, strain LGE1, hits give low values 1.04 | S. cerevisiae deletion strains, locus YPL078C, strain atp4, hits give low values 0.992 | S. cerevisiae deletion strains, locus YPL106C, strain sse1, hits give low values 0.944 | S. cerevisiae deletion strains, locus YPL240C, strain hsp82, hits give low values 0.99 | S. cerevisiae deletion strains, locus YPL241C, strain CIN2, hits give low values 1.01 | S. cerevisiae deletion strains, locus YPL256C, strain CLN2, hits give low values 1 | S. cerevisiae deletion strains, locus YPR119W, strain clb2, hits give low values 0.996 | S. cerevisiae deletion strains, locus YPR141C, strain kar3, hits give low values 0.993 | S. cerevisiae deletion strains, locus YPR163C, strain tif3, hits give low values 1 | S. cerevisiae deletion strains, locus YPR167C, strain met16, hits give low values 0.978 | S. cerevisiae deletion strains, strain wtn01, hits give low values 1.03 | S. cerevisiae strains, strain wild type, hits give low values 1.03
